These results are taken from publication PMC11006913.

Targets include ALX1 (Homo sapiens, UniProt Q15699 118-204, L144R); HESX1 (Homo sapiens, UniProt Q9UBX0 95-180); PITX2 (Homo sapiens, UniProt Q99697 72-157).
Assay in all cases: PBM; 200 nM protein, PBS
Common to all, as to settings: dsDNA, one strand shown

Assay [1] has as its target PRRX1 (Homo sapiens, UniProt P54821 80-166, F113S).
In assay [2] the target is HOXB6 (Homo sapiens, UniProt P17509 132-218, K202E).
In assay [3] the target is PRRX1 (Homo sapiens, UniProt P54821 80-166).
Sequence of PRRX1 (Homo sapiens, UniProt P54821 80-166) (P54821 80-166): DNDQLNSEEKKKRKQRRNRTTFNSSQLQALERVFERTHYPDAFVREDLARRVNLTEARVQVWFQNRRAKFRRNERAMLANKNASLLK
Assay [4] deals with HOXB6 (Homo sapiens, UniProt P17509 132-218).
Sequence of HOXB6 (Homo sapiens, UniProt P17509 132-218) (P17509 132-218): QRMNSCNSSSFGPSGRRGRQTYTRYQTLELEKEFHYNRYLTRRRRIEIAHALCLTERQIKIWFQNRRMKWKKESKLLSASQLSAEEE
Assay [5] concerns the target ALX3 (Homo sapiens, UniProt O95076 139-225, N203Q).
For assay [6], the target named is ALX3 (Homo sapiens, UniProt O95076 139-225).
Sequence of ALX3 (Homo sapiens, UniProt O95076 139-225) (O95076 139-225): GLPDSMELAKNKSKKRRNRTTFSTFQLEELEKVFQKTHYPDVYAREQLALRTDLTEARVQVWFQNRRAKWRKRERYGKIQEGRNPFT
Assay [7] deals with VAX1 (Homo sapiens, UniProt Q5SQQ9 86-172).
Sequence of VAX1 (Homo sapiens, UniProt Q5SQQ9 86-172) (Q5SQQ9 86-172): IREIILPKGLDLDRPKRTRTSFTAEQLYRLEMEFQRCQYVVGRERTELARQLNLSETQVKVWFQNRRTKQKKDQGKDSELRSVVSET
Assay [8] addresses ALX3 (Homo sapiens, UniProt O95076 139-225, L168Q).
Assay [9] has as its target ALX3 (Homo sapiens, UniProt O95076 139-225, L168V).
The target in assay [10] is VAX1 (Homo sapiens, UniProt Q5SQQ9 86-172, T142I).
Sequence of VAX1 (Homo sapiens, UniProt Q5SQQ9 86-172, T142I) (Q5SQQ9 86-172 T142I): as the sequence (Q5SQQ9 86-172) above, with T57I counted along it
Assay [11] has as its target ALX3 (Homo sapiens, UniProt O95076 139-225, N203S).
The target in assay [12] is VAX1 (Homo sapiens, UniProt Q5SQQ9 86-172, K157R).
Sequence of VAX1 (Homo sapiens, UniProt Q5SQQ9 86-172, K157R) (Q5SQQ9 86-172 K157R): as the sequence (Q5SQQ9 86-172) above, with K72R counted along it
Assay [13] deals with HOXA2 (Homo sapiens, UniProt O43364 129-215, R185T).
Sequence of HOXA2 (Homo sapiens, UniProt O43364 129-215, R185T) (O43364 129-215 R185T): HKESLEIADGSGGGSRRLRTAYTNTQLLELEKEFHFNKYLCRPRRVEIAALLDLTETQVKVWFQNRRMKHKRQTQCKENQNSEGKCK
In assay [14] the target is HOXA2 (Homo sapiens, UniProt O43364 129-215, R185K).
Sequence of HOXA2 (Homo sapiens, UniProt O43364 129-215, R185K) (O43364 129-215 R185K): as the sequence (O43364 129-215 R185T) above, with T57K counted along it
For assay [15], the target named is HOXA2 (Homo sapiens, UniProt O43364 129-215, Y150S).
Sequence of HOXA2 (Homo sapiens, UniProt O43364 129-215, Y150S) (O43364 129-215 Y150S): as the sequence (O43364 129-215 R185T) above, with Y22S, T57R counted along it
The target of assay [16] is HOXA2 (Homo sapiens, UniProt O43364 129-215).
Sequence of HOXA2 (Homo sapiens, UniProt O43364 129-215) (O43364 129-215): as the sequence (O43364 129-215 R185T) above, with T57R counted along it
Assay [17] concerns the target PROP1 (Homo sapiens, UniProt O75360 56-141).
Assay [18] deals with PROP1 (Homo sapiens, UniProt O75360 56-141, R99H).
Sequence of PROP1 (Homo sapiens, UniProt O75360 56-141, R99H) (O75360 56-141 R99H): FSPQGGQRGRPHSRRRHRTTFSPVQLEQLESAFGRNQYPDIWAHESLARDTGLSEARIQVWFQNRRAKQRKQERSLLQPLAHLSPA
Assay [19] addresses PROP1 (Homo sapiens, UniProt O75360 56-141, F88S).
For assay [20], the target named is HOXD13 (Homo sapiens, UniProt P35453 263-343, T313R).
Sequence of HOXD13 (Homo sapiens, UniProt P35453 263-343, T313R) (P35453 263-343 T313R): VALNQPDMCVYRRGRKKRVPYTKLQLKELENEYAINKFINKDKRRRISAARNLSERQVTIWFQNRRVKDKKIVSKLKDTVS
In assay [21] the target is HOXD13 (Homo sapiens, UniProt P35453 263-343).
Sequence of HOXD13 (Homo sapiens, UniProt P35453 263-343) (P35453 263-343): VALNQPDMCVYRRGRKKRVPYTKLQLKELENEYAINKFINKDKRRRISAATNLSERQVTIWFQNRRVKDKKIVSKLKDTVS
Assay [22] addresses HOXD13 (Homo sapiens, UniProt P35453 263-343, T313A).
Assay [23] has as its target MSX2 (Homo sapiens, UniProt P35548 130-214, R199I).
Assay [24] deals with MSX2 (Homo sapiens, UniProt P35548 130-214).
Sequence of MSX2 (Homo sapiens, UniProt P35548 130-214) (P35548 130-214): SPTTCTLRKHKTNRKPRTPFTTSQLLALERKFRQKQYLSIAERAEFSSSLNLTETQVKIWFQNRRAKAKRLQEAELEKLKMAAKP
In assay [25] the target is MSX2 (Homo sapiens, UniProt P35548 130-214, F161Y).
Sequence of MSX2 (Homo sapiens, UniProt P35548 130-214, F161Y) (P35548 130-214 F161Y): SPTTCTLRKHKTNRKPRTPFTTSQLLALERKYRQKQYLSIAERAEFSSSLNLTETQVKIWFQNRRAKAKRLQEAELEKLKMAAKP

Sequence of PRRX1 (Homo sapiens, UniProt P54821 80-166, F113S) (P54821 80-166 F113S): as the sequence (P54821 80-166) above, with F34S counted along it
Sequence of PROP1 (Homo sapiens, UniProt O75360 56-141, F88S) (O75360 56-141 F88S): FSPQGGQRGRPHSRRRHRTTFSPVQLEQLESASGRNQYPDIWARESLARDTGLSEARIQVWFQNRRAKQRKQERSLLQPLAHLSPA
Sequence of PROP1 (Homo sapiens, UniProt O75360 56-141) (O75360 56-141): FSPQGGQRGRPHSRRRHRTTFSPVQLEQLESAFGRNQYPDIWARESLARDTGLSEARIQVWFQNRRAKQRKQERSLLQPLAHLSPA
Sequence of HOXD13 (Homo sapiens, UniProt P35453 263-343, T313A) (P35453 263-343 T313A): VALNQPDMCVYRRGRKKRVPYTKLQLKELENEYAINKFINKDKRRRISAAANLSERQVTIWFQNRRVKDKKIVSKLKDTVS
Sequence of ALX3 (Homo sapiens, UniProt O95076 139-225, N203S) (O95076 139-225 N203S): as the sequence (O95076 139-225) above, with N65S counted along it
Sequence of ALX1 (Q15699 118-204 L144R): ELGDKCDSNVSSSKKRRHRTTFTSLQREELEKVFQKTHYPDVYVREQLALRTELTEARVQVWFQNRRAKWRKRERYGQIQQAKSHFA
Sequence of HESX1 (Q9UBX0 95-180): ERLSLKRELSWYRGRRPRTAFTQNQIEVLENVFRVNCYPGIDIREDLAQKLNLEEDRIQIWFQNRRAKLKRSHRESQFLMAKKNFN
Sequence of HOXB6 (Homo sapiens, UniProt P17509 132-218, K202E) (P17509 132-218 K202E): as the sequence (P17509 132-218) above, with K71E counted along it
Sequence of ALX3 (Homo sapiens, UniProt O95076 139-225, L168V) (O95076 139-225 L168V): as the sequence (O95076 139-225) above, with L30V counted along it
Sequence of ALX3 (Homo sapiens, UniProt O95076 139-225, N203Q) (O95076 139-225 N203Q): as the sequence (O95076 139-225) above, with N65Q counted along it
Sequence of MSX2 (Homo sapiens, UniProt P35548 130-214, R199I) (P35548 130-214 R199I): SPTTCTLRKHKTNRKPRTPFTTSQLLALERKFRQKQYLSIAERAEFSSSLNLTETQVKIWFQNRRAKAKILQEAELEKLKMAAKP
Sequence of ALX3 (Homo sapiens, UniProt O95076 139-225, L168Q) (O95076 139-225 L168Q): as the sequence (O95076 139-225) above, with L30Q counted along it

With GCCGGACC, the binding signal with PRRX1 [1] was 9.13 upbm affinity estimate (log intensity, higher = more binding, comparable within an allelic series); with HOXB6 [2] it was 8.9 upbm affinity estimate (log intensity, higher = more binding, comparable within an allelic series); in the assay with PRRX1 [3], 9.39 upbm affinity estimate (log intensity, higher = more binding, comparable within an allelic series); with HOXB6 [4], 8.93 upbm affinity estimate (log intensity, higher = more binding, comparable within an allelic series).
As to AGCCGGGC, the binding signal is 8.99 upbm affinity estimate (log intensity, higher = more binding, comparable within an allelic series) in the assay with PRRX1 [1]; 7.69 upbm affinity estimate (log intensity, higher = more binding, comparable within an allelic series) with ALX3 [5]; 7.71 upbm affinity estimate (log intensity, higher = more binding, comparable within an allelic series) in the assay with ALX3 [6]; 7 upbm affinity estimate (log intensity, higher = more binding, comparable within an allelic series) in the assay with VAX1 [7]; 7.68 upbm affinity estimate (log intensity, higher = more binding, comparable within an allelic series) with ALX3 [8]; 7.64 upbm affinity estimate (log intensity, higher = more binding, comparable within an allelic series) with ALX3 [9]. For the same sequence, the binding signal is 7.24 upbm affinity estimate (log intensity, higher = more binding, comparable within an allelic series) in the assay with VAX1 [10]; 7.72 upbm affinity estimate (log intensity, higher = more binding, comparable within an allelic series) in the assay with ALX3 [11]; 9.33 upbm affinity estimate (log intensity, higher = more binding, comparable within an allelic series) with PRRX1 [3]; 6.91 upbm affinity estimate (log intensity, higher = more binding, comparable within an allelic series) with VAX1 [12].
On to TTAATCAA, for which the binding signal with PRRX1 [1] is 11.1 upbm affinity estimate (log intensity, higher = more binding, comparable within an allelic series); with ALX1 it was 11.2 upbm affinity estimate (log intensity, higher = more binding, comparable within an allelic series); with PRRX1 [3], 13.3 upbm affinity estimate (log intensity, higher = more binding, comparable within an allelic series).
Turning to CAGGCCGC, the binding signal in the assay with PRRX1 [1] is 9.29 upbm affinity estimate (log intensity, higher = more binding, comparable within an allelic series); in the assay with HOXA2 [13], 7.44 upbm affinity estimate (log intensity, higher = more binding, comparable within an allelic series); with HOXA2 [14] it was 10.3 upbm affinity estimate (log intensity, higher = more binding, comparable within an allelic series); with HOXA2 [15] it was 10.4 upbm affinity estimate (log intensity, higher = more binding, comparable within an allelic series); with PRRX1 [3] it was 9.35 upbm affinity estimate (log intensity, higher = more binding, comparable within an allelic series); with HOXA2 [16], 7.49 upbm affinity estimate (log intensity, higher = more binding, comparable within an allelic series).
As for CGTAAGTA, the binding signal was 10 upbm affinity estimate (log intensity, higher = more binding, comparable within an allelic series) with PRRX1 [1]; 7.17 upbm affinity estimate (log intensity, higher = more binding, comparable within an allelic series) with HESX1; 11 upbm affinity estimate (log intensity, higher = more binding, comparable within an allelic series) in the assay with PRRX1 [3].
As to GCCCGTCC, the binding signal with PRRX1 [1] is 9.26 upbm affinity estimate (log intensity, higher = more binding, comparable within an allelic series); in the assay with PROP1 [17] it was 6.49 upbm affinity estimate (log intensity, higher = more binding, comparable within an allelic series); in the assay with PROP1 [18], 6.5 upbm affinity estimate (log intensity, higher = more binding, comparable within an allelic series); in the assay with PROP1 [19], 6.38 upbm affinity estimate (log intensity, higher = more binding, comparable within an allelic series); in the assay with PRRX1 [3], 8.92 upbm affinity estimate (log intensity, higher = more binding, comparable within an allelic series).
Regarding TCGTAACA, the binding signal in the assay with PRRX1 [1] was 10.2 upbm affinity estimate (log intensity, higher = more binding, comparable within an allelic series); with PRRX1 [3], 11.3 upbm affinity estimate (log intensity, higher = more binding, comparable within an allelic series).
As for CATAAATC, the binding signal in the assay with PRRX1 [1] is 10.2 upbm affinity estimate (log intensity, higher = more binding, comparable within an allelic series); in the assay with HOXD13 [20], 10.7 upbm affinity estimate (log intensity, higher = more binding, comparable within an allelic series); in the assay with HOXD13 [21] it was 11.8 upbm affinity estimate (log intensity, higher = more binding, comparable within an allelic series); with HOXD13 [22] it was 11.5 upbm affinity estimate (log intensity, higher = more binding, comparable within an allelic series); in the assay with PRRX1 [3] it was 11.5 upbm affinity estimate (log intensity, higher = more binding, comparable within an allelic series).
Take AGTGGTAA: the binding signal is 10 upbm affinity estimate (log intensity, higher = more binding, comparable within an allelic series) with PRRX1 [1]; 9.41 upbm affinity estimate (log intensity, higher = more binding, comparable within an allelic series) with VAX1 [7]; 11.2 upbm affinity estimate (log intensity, higher = more binding, comparable within an allelic series) with PRRX1 [3].
For the sequence ACTGTTAT, the binding signal in the assay with PRRX1 [1] is 10.2 upbm affinity estimate (log intensity, higher = more binding, comparable within an allelic series); with PROP1 [17], 8.21 upbm affinity estimate (log intensity, higher = more binding, comparable within an allelic series); with PROP1 [18], 7.73 upbm affinity estimate (log intensity, higher = more binding, comparable within an allelic series); with PROP1 [19], 7.48 upbm affinity estimate (log intensity, higher = more binding, comparable within an allelic series); in the assay with PRRX1 [3], 11.4 upbm affinity estimate (log intensity, higher = more binding, comparable within an allelic series).
As to CGGCACCG, the binding signal was 9.31 upbm affinity estimate (log intensity, higher = more binding, comparable within an allelic series) in the assay with PRRX1 [1]; 9.48 upbm affinity estimate (log intensity, higher = more binding, comparable within an allelic series) in the assay with MSX2 [23]; 7.77 upbm affinity estimate (log intensity, higher = more binding, comparable within an allelic series) in the assay with PITX2; 9.42 upbm affinity estimate (log intensity, higher = more binding, comparable within an allelic series) with MSX2 [24]; 9.54 upbm affinity estimate (log intensity, higher = more binding, comparable within an allelic series) in the assay with MSX2 [25]; 9.57 upbm affinity estimate (log intensity, higher = more binding, comparable within an allelic series) with PRRX1 [3].
